The full data set covers some 7,900 targets. This sample favours those with a hit. About 0.6% of all pairs of compound and target were hits. Values without a mark were called inactive.
These targets were tested with c1cn2cc(-c3ccc4cn[nH]c4c3)nc(Nc3ccc(N4CCOCC4)cc3)c2n1 [entospletinib] (assay: log2 fold change, soluble protein after heating vs DMSO (PISA); higher = thermal stabilisation; K562 cells, 10 uM, 30 min; active = over 0.2 and 3.5 SD of the protein, either way, in both replicates (recomputed)).
Summary of the method: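 Quantification of soluble protein used TMTpro 16plex LC-MS/MS, with channel sums equalised. Samples were the supernatant after 21,000xg for 90 min of pooled aliquots from K562 cells (2×10^6 cells/mL) treated with 10 μM compound for 30 min, heated for 3 min over 48°C-58°C, and extracted in PBS with 0.5% NP-40 at 4°C. Values, from duplicates, describe thermal stability against control samples on a log2 fold-change scale.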
UniProt O94925, sequence (O94925 whole entry, looked up): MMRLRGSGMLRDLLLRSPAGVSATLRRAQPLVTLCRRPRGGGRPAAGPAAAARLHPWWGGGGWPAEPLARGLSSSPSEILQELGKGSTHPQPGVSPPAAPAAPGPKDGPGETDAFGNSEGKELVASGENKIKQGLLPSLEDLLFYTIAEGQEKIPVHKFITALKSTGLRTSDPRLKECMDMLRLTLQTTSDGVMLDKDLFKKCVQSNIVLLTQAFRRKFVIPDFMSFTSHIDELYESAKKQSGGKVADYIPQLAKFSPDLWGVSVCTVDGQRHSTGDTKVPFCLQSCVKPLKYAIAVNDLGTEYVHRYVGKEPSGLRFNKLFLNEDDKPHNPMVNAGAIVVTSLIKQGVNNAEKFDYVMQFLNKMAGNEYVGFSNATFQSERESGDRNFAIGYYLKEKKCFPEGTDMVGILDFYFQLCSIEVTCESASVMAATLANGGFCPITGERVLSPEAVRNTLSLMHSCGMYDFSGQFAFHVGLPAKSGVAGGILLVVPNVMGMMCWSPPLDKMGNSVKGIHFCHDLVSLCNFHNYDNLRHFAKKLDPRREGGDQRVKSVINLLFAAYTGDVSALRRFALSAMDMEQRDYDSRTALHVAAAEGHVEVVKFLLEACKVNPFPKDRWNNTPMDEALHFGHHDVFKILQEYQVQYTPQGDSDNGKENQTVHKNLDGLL
UniProt P52789, sequence (P52789 whole entry, looked up): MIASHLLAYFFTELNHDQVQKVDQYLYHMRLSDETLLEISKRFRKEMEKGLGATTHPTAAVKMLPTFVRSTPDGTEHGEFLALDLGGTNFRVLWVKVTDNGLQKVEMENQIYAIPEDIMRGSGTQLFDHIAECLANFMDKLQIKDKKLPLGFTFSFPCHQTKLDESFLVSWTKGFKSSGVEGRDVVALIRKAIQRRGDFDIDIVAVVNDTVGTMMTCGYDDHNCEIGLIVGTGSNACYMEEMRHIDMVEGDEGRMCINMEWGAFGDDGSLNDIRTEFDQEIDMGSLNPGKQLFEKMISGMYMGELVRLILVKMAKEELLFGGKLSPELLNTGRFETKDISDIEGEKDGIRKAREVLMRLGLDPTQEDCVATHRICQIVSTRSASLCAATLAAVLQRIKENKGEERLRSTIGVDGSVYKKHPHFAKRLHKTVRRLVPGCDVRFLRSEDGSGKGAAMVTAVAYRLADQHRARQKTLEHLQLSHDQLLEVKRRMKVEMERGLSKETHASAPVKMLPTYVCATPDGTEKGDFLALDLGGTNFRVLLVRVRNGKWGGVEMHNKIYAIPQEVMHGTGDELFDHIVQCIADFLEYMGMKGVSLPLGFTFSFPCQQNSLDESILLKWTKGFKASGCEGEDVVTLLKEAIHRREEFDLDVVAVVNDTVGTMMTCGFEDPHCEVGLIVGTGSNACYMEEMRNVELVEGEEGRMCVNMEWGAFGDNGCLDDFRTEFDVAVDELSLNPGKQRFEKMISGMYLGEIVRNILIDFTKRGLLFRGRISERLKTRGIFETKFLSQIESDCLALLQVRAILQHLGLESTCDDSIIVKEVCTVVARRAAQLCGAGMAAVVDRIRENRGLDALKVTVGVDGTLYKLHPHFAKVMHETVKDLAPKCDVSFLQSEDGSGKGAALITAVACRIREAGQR
UniProt P46976, sequence (P46976 whole entry, looked up): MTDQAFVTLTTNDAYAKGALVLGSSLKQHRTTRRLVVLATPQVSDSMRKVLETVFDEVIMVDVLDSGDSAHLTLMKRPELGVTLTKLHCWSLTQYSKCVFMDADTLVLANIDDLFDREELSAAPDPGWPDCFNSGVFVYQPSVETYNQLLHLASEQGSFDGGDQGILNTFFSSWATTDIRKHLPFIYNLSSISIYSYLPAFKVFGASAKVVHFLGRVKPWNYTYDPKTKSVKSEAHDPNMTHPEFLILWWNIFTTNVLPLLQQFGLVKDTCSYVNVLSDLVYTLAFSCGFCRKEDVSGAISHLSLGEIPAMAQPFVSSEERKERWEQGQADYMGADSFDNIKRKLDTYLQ
UniProt Q8NCW6, sequence (Q8NCW6 whole entry, looked up): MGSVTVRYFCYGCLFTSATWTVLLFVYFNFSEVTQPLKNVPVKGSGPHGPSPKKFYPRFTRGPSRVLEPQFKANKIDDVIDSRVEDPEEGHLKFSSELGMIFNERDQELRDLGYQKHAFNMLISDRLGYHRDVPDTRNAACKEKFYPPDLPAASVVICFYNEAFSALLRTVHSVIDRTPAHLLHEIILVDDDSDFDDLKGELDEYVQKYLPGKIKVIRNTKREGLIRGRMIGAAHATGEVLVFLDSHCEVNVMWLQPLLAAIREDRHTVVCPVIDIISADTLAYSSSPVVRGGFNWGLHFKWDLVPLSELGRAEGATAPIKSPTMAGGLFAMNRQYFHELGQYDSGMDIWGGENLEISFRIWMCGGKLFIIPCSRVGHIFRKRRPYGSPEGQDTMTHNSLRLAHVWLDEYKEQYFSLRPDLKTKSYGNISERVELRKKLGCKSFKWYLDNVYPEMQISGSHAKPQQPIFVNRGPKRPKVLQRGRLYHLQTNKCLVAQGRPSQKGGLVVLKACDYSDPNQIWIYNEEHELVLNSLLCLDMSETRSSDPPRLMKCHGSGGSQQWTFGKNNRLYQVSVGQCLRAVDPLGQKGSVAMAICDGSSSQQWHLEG
UniProt Q6P3S6, sequence (Q6P3S6 whole entry, looked up): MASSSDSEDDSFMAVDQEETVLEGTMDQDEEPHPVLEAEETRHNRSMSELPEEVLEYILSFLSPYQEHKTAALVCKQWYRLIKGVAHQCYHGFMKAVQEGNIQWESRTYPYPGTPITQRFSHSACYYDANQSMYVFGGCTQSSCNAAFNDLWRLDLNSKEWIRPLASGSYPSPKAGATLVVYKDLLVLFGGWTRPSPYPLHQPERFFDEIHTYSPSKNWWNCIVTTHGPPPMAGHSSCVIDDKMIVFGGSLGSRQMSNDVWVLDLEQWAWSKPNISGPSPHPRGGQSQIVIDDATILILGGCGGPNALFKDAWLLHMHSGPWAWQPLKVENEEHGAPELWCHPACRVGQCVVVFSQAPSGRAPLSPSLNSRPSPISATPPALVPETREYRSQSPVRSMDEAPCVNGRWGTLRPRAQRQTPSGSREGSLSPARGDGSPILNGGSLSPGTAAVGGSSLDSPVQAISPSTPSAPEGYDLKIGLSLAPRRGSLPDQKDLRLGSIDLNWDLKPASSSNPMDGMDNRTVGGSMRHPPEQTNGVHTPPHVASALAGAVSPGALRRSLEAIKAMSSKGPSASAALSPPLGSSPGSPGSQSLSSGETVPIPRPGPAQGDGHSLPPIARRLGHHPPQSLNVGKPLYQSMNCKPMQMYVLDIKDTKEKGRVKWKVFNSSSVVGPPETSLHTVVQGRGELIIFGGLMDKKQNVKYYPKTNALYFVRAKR
UniProt Q9UKD1, sequence (Q9UKD1 whole entry, looked up): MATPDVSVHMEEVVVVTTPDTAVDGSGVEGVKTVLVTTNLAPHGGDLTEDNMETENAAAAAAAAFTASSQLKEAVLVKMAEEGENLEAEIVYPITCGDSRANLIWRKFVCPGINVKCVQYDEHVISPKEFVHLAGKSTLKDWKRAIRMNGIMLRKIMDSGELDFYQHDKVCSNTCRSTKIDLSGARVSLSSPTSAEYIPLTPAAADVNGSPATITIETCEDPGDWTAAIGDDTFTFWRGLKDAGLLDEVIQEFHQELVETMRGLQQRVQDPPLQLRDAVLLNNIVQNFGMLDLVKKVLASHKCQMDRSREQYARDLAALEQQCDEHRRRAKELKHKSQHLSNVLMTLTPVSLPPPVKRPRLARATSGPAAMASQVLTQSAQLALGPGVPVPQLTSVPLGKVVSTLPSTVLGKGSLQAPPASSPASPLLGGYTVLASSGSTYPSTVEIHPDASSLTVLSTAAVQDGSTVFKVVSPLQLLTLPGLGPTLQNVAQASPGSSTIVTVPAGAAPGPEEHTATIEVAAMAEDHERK
UniProt P29084, sequence (P29084 whole entry, looked up): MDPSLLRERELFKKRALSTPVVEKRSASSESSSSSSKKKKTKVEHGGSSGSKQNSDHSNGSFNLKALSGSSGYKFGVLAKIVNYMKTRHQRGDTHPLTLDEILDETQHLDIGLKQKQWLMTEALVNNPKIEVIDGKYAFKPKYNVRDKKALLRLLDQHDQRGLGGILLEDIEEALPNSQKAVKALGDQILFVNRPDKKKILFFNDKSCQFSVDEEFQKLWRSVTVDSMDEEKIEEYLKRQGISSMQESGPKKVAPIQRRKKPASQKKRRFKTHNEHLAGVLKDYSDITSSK
UniProt Q86UX7, sequence (Q86UX7 whole entry, looked up): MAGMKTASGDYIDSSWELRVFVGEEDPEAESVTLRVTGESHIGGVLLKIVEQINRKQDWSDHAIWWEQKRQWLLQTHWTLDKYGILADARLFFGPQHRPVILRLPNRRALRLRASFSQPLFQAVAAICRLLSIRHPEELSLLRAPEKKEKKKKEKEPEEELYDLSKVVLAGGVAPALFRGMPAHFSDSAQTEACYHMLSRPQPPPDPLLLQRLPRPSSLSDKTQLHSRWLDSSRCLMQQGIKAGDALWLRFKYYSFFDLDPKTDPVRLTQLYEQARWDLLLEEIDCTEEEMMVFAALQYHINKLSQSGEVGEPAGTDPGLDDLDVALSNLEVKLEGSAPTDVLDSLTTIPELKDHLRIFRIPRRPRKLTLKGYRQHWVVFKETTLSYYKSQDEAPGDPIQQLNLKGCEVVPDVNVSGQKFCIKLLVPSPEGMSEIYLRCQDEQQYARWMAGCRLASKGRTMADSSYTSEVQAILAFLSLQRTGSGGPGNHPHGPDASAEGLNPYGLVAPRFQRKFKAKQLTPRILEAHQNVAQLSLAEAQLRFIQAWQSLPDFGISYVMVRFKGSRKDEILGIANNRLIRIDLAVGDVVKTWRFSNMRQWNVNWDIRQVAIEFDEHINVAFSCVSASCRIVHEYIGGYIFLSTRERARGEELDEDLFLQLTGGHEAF
UniProt P05114, sequence (P05114 whole entry, looked up): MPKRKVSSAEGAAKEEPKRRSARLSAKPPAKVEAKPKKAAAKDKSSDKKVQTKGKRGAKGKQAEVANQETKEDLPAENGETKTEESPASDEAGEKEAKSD
UniProt P52657, sequence (P52657 whole entry, looked up): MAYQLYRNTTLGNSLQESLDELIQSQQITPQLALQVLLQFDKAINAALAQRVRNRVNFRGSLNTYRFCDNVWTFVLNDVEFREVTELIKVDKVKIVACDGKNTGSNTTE
In the case of IDH3A (UniProt P50213), the log2 fold change is reported as -0.024.
Work on HMGCR isoform 3 (UniProt P04035) yielded a log2 fold change of -0.29.
HNRNPUL1 (UniProt M0R247) showed a log2 fold change of -0.056.
For GUSB (UniProt P08236), the log2 fold change was 0.11.
Work on HOOK3 (UniProt Q86VS8) yielded a log2 fold change of 0.025.
FAT2 (UniProt Q9NYQ8) showed a log2 fold change of 0.119.
GALC (UniProt P54803) gave a log2 fold change of 0.067.
FBXO42 (UniProt Q6P3S6) was tested, and the log2 fold change was -0.049.
Target HADHB (UniProt P55084) has a log2 fold change of 0.006.
Work on FERMT3 (UniProt Q86UX7) yielded a log2 fold change of -0.005.
Target IFITM3 (UniProt Q01628) has a log2 fold change of 0.034.
Target HNRNPK isoform 2 (UniProt P61978) has a log2 fold change of 0.064.
Target GPS2 (UniProt Q13227) has a log2 fold change of 0.058.
With GCLM (UniProt P48507) the log2 fold change was 0.012.
GLS isoform 3 (UniProt O94925) gave a log2 fold change of -0.055.
HNRNPK isoform 3 (UniProt P61978) gave a log2 fold change of 0.003.
In the case of GLS (UniProt O94925), the log2 fold change is reported as 0.022.
Work on GTF2A2 (UniProt P52657) yielded a log2 fold change of 0.014.
For GSTP1 (UniProt P09211), the log2 fold change was -0.03.
In the case of GTF2E1 (UniProt P29083), the log2 fold change is reported as -0.048.
For GLIPR2 (UniProt Q9H4G4), the log2 fold change was 0.055.
With GALNT1 (UniProt Q10472) the log2 fold change was 0.01.
With HSPA8 (UniProt E9PK54) the log2 fold change was -0.212.
GALNT11 (UniProt Q8NCW6) gave a log2 fold change of -0.159.
GEMIN2 (UniProt O14893) showed a log2 fold change of 0.002.
HMGN1 (UniProt P05114) was tested, and the log2 fold change was 0.089.
GSR (UniProt P00390) gave a log2 fold change of -0.047.
HECTD1 (UniProt Q9ULT8) gave a log2 fold change of -0.057.
For GMEB2 (UniProt Q9UKD1), the log2 fold change was 0.072.
In the case of GEMIN6 (UniProt Q8WXD5), the log2 fold change is reported as 0.082.
In the case of GNL1 (UniProt P36915), the log2 fold change is reported as 0.028.
Work on HNRNPH1 (UniProt P31943) yielded a log2 fold change of 0.108.
With GTF2E2 (UniProt P29084) the log2 fold change was -0.011.
HS1BP3 (UniProt Q53T59) showed a log2 fold change of -0.126.
GNS (UniProt P15586) showed a log2 fold change of 0.002.
FKBP3 (UniProt Q00688) gave a log2 fold change of -0.028.
With HK2 (UniProt P52789) the log2 fold change was -0.54 (active).
With GYG1 (UniProt P46976) the log2 fold change was 0.643 (active).
For FARS2 (UniProt O95363), the log2 fold change was 0.011.
